# High-throughput results (PubChem)
# Shown are actives, neighbours in structure and some others; about 12% of the full set was active somewhere.
# FMDV inh: High Throughput Screening for Foot and Mouth Disease Virus Antivirals | Potency, µM (top dose mostly 57.9 µM), inactives show at the top dose activity change, negative = inhibition, most hits filed as inhibitors | AID 1159524, 2015 | 1.2% of 410,000 active | FMDV antiviral cell-based qHTS; calls by dose curve; tested in HEK293T cells; also: read-out not given here; potency is read from the fitted curve at half-maximal effect; % is scaled to controls: 0 for no effect and ±100 for the full control effect; nearly all actives have a fitted effect of over 45% in size
# Shiga toxin inh: A qHTS for Small Molecule Inhibitors of Shiga Toxin. Vero cells, Shiga toxin protein synthesis inhibition reporter. inhibition, % at 38.7 µM. 9.2% of 290,000 active; in the data active = inhibition mostly above about 28%, no sharp cut-off; inactive = mostly below about 43%; also: 0% is about no effect
# Sm TGR block: qHTS Assay for the Inhibitors of Schistosoma Mansoni Peroxiredoxins. purified TGR, DTNB reduction, TNB absorbance 405 nm. 3% of 360,000 active. AID 485364, 2010. Potency, µM (series often up to 114 µM), for the others: top-dose activity change, negative = inhibition, usual class: inhibitors; active = well fitted inhibition curve with a large enough effect; inconclusive = small, poorly fitted or top-dose-only effect; inactive = no such curve, though single readings can be large or run the other way; also: potency is read from the fitted curve at half-maximal effect; % is scaled to controls: 0 for no effect and ±100 for the full control effect; nearly all actives have a fitted effect of over 60% in size
#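 TGR 20 nM + NADPH 100 uM (dispensed conc.), cpd preinc 15 min RT; start with NADPH (500 uM addition) then DTNB (15 mM addition). Kinetic TNB absorbance, 405 nm filter. Four-parameter Hill fit across titration.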
# CHX counter: Cycloheximide Counterscreen for Small Molecule Inhibitors of Shiga Toxin | cell reporter, cycloheximide protein synthesis inhibition counterscreen | max response, % | 12% of 300,000 active; in the data active = max response mostly above about 13%, no sharp cut-off; inactive = mostly below about 14%; also: read at 38.3 µM for the half of the compounds with a filed dose; 0% is about no effect
# Starred values were filed as active, the others as inactive; ? = inconclusive; / = no result shown; [ ] = remark or other dose.
SMILES,FMDV inh,Shiga toxin inh,Sm TGR block,CHX counter
O=C(Cn1nc(C(F)F)cc1C(F)F)N/N=C/c1ccc2c(c1)OCO2,0%,-10,10%,-4
C#Cc1ccc([C@H]2C=C(C(=O)N3CCN(Cc4ccccc4)CC3)O[C@@H](OCc3ccc(CO)cc3)C2)cc1,-28%,-17,45µM*,-2
CCCSc1ncc(Cl)c(C(=O)Nc2ccc(S(=O)(=O)N(C)c3ccccc3)cc2)n1,1%,/,3%,/
COc1ccc(CC2C(=O)NC(=O)NC2=O)c(OC)c1,-10%,-1,50µM*,-1
CCOC(=O)c1ccc(Nc2nc(=O)c3cccnc3s2)cc1,51%,22,-11%,22*
COc1cc(NC(=O)/C=C/c2ccccc2)c(C(=O)O)cc1OC,24%,10,0%,0
Cc1ccc(C(=O)c2coc3ccc(O)c(Cl)c23)cc1,-14%,72*,-17%,36*
CCCCOCc1cc(CN2CCN(c3cccc(Cl)c3)CC2)c(O)c2ncccc12,0%,/,-8%,/
COc1ccc(Cn2nnnc2C(c2cc3ccc(OC)cc3[nH]c2=O)N2CCC(C)CC2)cc1 (centres undefined),-10%,18,28µM*,11
COc1ccccc1CNC(=O)COC(=O)c1cc(-c2ccco2)nc2ccccc12,/,17,10µM*,20
COc1ccc(/C=C/C(=O)NC(=S)N2CCN(c3ccccc3OC)CC2)cc1,41%,22,15%,20*
CC1(C)Cc2nc3sc4c(N(CCO)CCO)nnnc4c3cc2CO1,-20%,78*,7%,29*
CC(=C\c1ccco1)/C=C1/SC(=S)N(CC(=O)O)C1=O,7%,15,40µM*,10
COc1ccc(/C=C/c2c(-c3ccc(OC)cc3)oc3ccccc23)cc1,-12%,-4,-10%,-1
CCOc1cc(C(=O)OCc2cc(=O)n3nc(CC)sc3n2)cc(OCC)c1OCC,-7%,/,1%,/
COc1ccc(NC(=O)c2ccccc2C)cc1,2%,/,-9%,34*
CN(C)c1ccc(C(=O)OCC(=O)NCCC2=CCCCC2)cc1,-27%,10,3%,1
COc1ccc(C(=O)N(O)c2ccccc2)cc1,3%,/,/,/
CCCCNC(=O)C1CCC(Cn2c(=O)c3sccc3n(Cc3ccccc3)c2=O)CC1 (centres undefined),7%,/,-2%,/
COc1cc(NC(=O)c2noc3c2CCCC3)c(OC)cc1Cl,65%,-10,7%,1
CCOC(=O)c1c(C)nc(C)c(C(=O)OCC)c1-c1cccc([N+](=O)[O-])c1,-24%,/,/,/
NS(=O)(=O)c1ccc(-c2ccc(/C=C3\SC(=S)N(C4CCS(=O)(=O)C4)C3=O)o2)cc1 (centres undefined),?,-12,1%,-1
COCCn1c(C)cc(C(=O)CSc2nc3nc(C)cc(C)n3n2)c1C,-23%,8,-1%,-3
O=C(Nc1ccc(F)cc1)c1cncs1,-1%,-9,-20%,-2
O=C(CCC(=O)N1CCOCC1)c1ccc(F)cc1,38%,55*,-27%,24*
SMILES,FMDV inh,Shiga toxin inh,Sm TGR block,CHX counter
CCOc1ccccc1-n1ccnc(NCc2ccc(F)cc2)c1=O,-9%,/,9%,/
COc1ccc(C(=O)CSc2nnc(-c3ccccn3)n2Cc2ccco2)cc1,-3%,17,50µM*,-4
COc1ccc2oc(=O)cc(CN3CCN(c4ccccc4F)CC3)c2c1,?,/,1%,/
Cc1ccc(NC(=O)C2C3CCCCC32)cc1[N+](=O)[O-] (centres undefined),49%,58*,-9%,48*
CCCCNc1c(-c2ccc(SC(C)CC)c(OC)c2)nc2ccc(Cl)cn12 (centres undefined),0%,/,/,/
Cc1ccc(C(=O)Nc2ccc(NC(=O)c3cccs3)cc2)cc1C,2%,/,1%,/
Cc1ccc(-c2noc(-c3nnn(CC(=O)Nc4cc(Cl)ccc4C)c3N)n2)cc1,14%,/,2%,/
CCc1ccc(NC(=O)C2=C(C)C(=O)OC23CCCCC3)cc1,-4%,/,0%,/
O=S(=O)(c1cccc(F)c1)N1CCC(Oc2ccc(-n3cnnn3)cc2)CC1,?,/,7%,/
COc1ccc(-c2nc(-c3cccc(C(F)(F)F)c3)no2)cc1OC,31%,-10,5%[11.4 µM],-4
CCOc1ccccc1CNC(=O)C1CCN(Cc2cc3ccccc3n2Cc2ccccc2)CC1,-28%,/,13%,/
CC(C)NC(=O)Cc1csc2nc(-c3ccccc3)cn12,-3%,/,53%,/
O=C(Cc1ccc(Cl)cc1)Nc1ccccc1N1CCN(C(=O)c2ccccc2)CC1,35µM*,-1,-25%,1
Cc1cc(N)n(-c2ccc3ccccc3c2)n1,30%,43*,3%,18*
Oc1ccc(CNc2ccccc2)c2cccnc12,?,2,0.25µM*,-2
COc1cc2c(cc1NC(=O)C(C)N1CCN(S(=O)(=O)c3ccccc3[N+](=O)[O-])CC1)oc1ccccc12 (centres undefined),23%,55*,-8%,27*
Cc1ccc(Cn2cc(S(=O)(=O)c3ccccc3)c(=O)c3cc(F)c(N4CCOCC4)cc32)cc1,10%,/,6%,/
O=C(Nc1ccc(-n2cccn2)cc1)C1CCCCN1Cc1cccc2cccnc12 (centres undefined),8%,11,11%,24*
O=C(COc1ccccc1)Nc1nc2ccccc2[nH]1,49%,65*,-13%,46*
O=C(Nc1nc(-c2ccc(Br)cc2)cs1)c1cccnc1,-17%,-9,8%,-3
O=C(CSc1nnc(-c2ccc(F)cc2)o1)N1CCCC1,0%,34,-10%,16*
CC1CN(Cc2csc(-c3ccc(Cl)cc3)n2)CC(C)O1 (centres undefined),-16%,117*,1%,47
COC(=O)c1sccc1NC(=O)Nc1ccc(OC)c(OC)c1,85%,-6,-4%,12
O=C(Nc1nc2c(s1)C(=O)CCC2)c1ccccc1,-40%,48,9%,43*
O=C(Nc1ccc(-c2nc3ccccc3[nH]2)cc1)c1ccc2c(c1)OCO2,/,21,4%,28*
SMILES,FMDV inh,Shiga toxin inh,Sm TGR block,CHX counter
CCOC(=O)C1=C(C)NC(=O)NC1c1ccc(-c2ccc(Cl)cc2)o1 (centres undefined),?,15,/,-3
O=C1Cc2cc(S(=O)(=O)N3CCN(c4ccc(C(=O)O)cc4)CC3)ccc2N1,-19%,/,/,/
Clc1ccc(/C=N/c2c(-c3ccco3)nc3ccccn23)cc1,/,-6,?,-3
CCOc1ccc(Nc2nc(NCC3CCCO3)c3ccccc3n2)cc1 (centres undefined),25µM*,17,-15%,14
Cc1ccc(NC(=O)N/C=C/c2ccco2)cc1C,6%,9,?,12
CCOc1ccc(-c2csc(-c3c(N)c(C(=O)c4ccc5c(c4)OCO5)n4ccccc34)n2)cc1,5%,/,0%,/
CCOc1cccc(N2C(=O)/C(=C/c3ccco3)C(=O)NC2=S)c1,-15%,6,?,-2
